A selection: hits, their analogues and other compounds. The true share with any hit is near 0.88%.
TRHR ag = TRH receptor (human) agonism | P34981 | TRHR cells, calcium flux fluo-8, FDSS agonist mode | activation, % at 2 µM | 360,000 compounds, 0.18% hits; in the data active means activation above about 30%; further: 0% is about no effect
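In this calcium-flux screen, cells bearing human TRHR are dye-loaded with fluo-8, baselined for 10 cycles, then exposed to library compounds; positive kinetic calcium responses during the agonist phase mark hits, with TRH as control.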
MBNL1 CUG block = MBNL1-poly(CUG) RNA binding inhibition. Potency, µM (doses to about 57.5 µM), without a hit: at the top dose activity change, negative = inhibition, usual class: inhibitors. TR-FRET MBNL1-His/biotin-(CUG)12 binding, 665/545 ratio. 280,000 compounds, 0.036% hits. Q9NR56; active means well fitted inhibition curve with a large enough effect in the signal ratio, with a control signal flat, not every such curve was filed as active; inconclusive means small, poorly fitted or top-dose-only effect, or effect the other way, or a change in a side signal; inactive means no such curve, though single readings can be large or run the other way; the % refers to the signal ratio; further: potency means the concentration at half of the fitted maximal effect; on the % scale 0 is the no-effect control and ±100 the full control effect
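Ratiometric TR-FRET (665 over 545 nm, excitation 340 nm) tracks disruption of MBNL1-His/biotin-(CUG)12 complex after 60 min at room temperature, with compounds at 92 nM to 58 uM final.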
Epigenetic reg = regulators of epigenetic silencing causing reporter derepression in mouse cells; murine LDR cells, GFP reporter derepression, 30 h; Potency, µM (highest dose often 53.9 µM), for inactives: at the top dose GFP activation, most hits filed as activators; 280,000 compounds, 0.2% hits; AID 1865; further: potency means the concentration at half of the fitted maximal effect; % of control where 0% means no effect; nearly all actives have a fitted effect of over 60% in size
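Derepression of a silenced CMV-GFP reporter in murine LDR cells is scored by enumerating GFP-positive cells with a laser-scanning microplate cytometer after 30 hours of treatment at 37 C.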
CBFb-RUNX1 inh = inhibitors of human CBF-beta and RUNX1 interaction | Q01196+Q13951 | 230,000 tested, under 10 active | Potency, µM (titrated, usually from 59.8 µM), for inactives: at the top dose activity, negative = inhibition, actives largely listed as inhibitors | AlphaScreen CBFb-His/RUNX1-biotin binding, biochemical; further: % of control where 0% means no effect
Target sequence (Q01196 whole entry, looked up): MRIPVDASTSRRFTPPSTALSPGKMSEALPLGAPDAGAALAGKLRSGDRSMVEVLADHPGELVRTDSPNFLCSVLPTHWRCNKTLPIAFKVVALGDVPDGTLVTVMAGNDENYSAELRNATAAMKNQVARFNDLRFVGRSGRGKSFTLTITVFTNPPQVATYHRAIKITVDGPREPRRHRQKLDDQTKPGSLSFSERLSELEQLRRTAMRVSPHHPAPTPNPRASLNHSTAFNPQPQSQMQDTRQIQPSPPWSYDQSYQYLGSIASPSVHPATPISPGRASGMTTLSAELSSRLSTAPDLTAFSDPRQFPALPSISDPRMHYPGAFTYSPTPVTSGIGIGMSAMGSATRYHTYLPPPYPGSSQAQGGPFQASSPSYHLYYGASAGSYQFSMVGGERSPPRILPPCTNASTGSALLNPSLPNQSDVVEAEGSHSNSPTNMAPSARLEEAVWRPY
Target sequence (Q13951 whole entry, looked up): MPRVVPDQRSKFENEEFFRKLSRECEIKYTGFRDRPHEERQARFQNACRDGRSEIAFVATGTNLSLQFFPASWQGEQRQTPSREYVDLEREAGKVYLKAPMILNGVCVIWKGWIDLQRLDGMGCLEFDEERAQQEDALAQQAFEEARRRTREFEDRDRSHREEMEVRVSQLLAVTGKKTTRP
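Room-temperature protein-protein interaction test with 30 nM each of His-tagged CBF-beta and biotinylated RUNX1, 15 min with compound, then 90 min with nickel plus streptavidin beads. Signal read in AlphaScreen mode.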
IL-2 act = IL-2 activation | IL-2 activation reporter assay, cell-based qHTS; stimulated with anti-CD3/CD4/CD28 beads; in transgenic mouse T cells | activation, % (series mostly up to about 46 µM) | AID 652025 | 360,000 compounds, 0.065% hits; in the data active means activation above about 50%; inconclusive means mostly about 30% to 49%; further: 0% is about no effect
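Screening format: compound pinned onto unstimulated transgenic mouse T cells, 60 min incubation, then anti-CD3/anti-CD4/anti-CD28 bead stimulation for 18 hours at 37 degrees C, followed by EGFP and DsRed detection.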
TRHR enhancer = allosteric enhancers of human TRH receptor. TRHR cells, fluo-8 calcium fluorescence, EC20 TRH enhancement. enhancement, % at 2 µM. 360,000 compounds, 0.66% hits. AID 493056; in the data active means enhancement above about 30%; further: 0% is about no effect
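TRHR-expressing cells loaded with fluo-8 calcium dye were read kinetically (ex 480/em 530) during compound addition, then stimulated with an EC20 of TRH (10 nM final). Enhancement of the Gq-mediated intracellular calcium response was scored.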
* = called active by the depositor; u = inconclusive; x = no result shown; ! = a repeat was not active; [ ] = remark or other dose. Unless noted, the call rests on the fitted dose curve; in most records, active means well fitted curve in the direction sought with a large enough effect; inconclusive means small, poorly fitted or top-dose-only effect, or another doubt; inactive means no such curve, though single readings can be large; an effect the other way counts as inactive or inconclusive.

SMILES	TRHR ag	MBNL1 CUG block	Epigenetic reg	CBFb-RUNX1 inh	IL-2 act	TRHR enhancer
CCOCC(=O)Nc1cccc(OC)c1	0	13%	0%	7%	-3	30*
Cc1ccccc1CN1c2ccccc2-c2nc(SCC(=O)NCCc3ccccc3)ncc2S1(=O)=O	0	x	22µM*	x	x	1
CN(CC(=O)NC(=O)NC1CCCCC1)c1ccccc1	1	x	x	x	0	22
C/C(CCc1ccc2c(c1)OCO2)=N\NC(=O)c1ccccc1	0	10%	-1%	5%	3	0
CC1(C)Cc2c(C#N)c(NCc3ccco3)nc(-c3ccco3)c2CO1	4	21%	-3%	15%	0	37*
O=C(COc1nc2ccccc2nc1N1CCOCC1)N1CCc2ccccc21	0	-1%	-1%	0%	94*	6
Cc1c(S(=O)(=O)Nc2ccc(Br)cc2)c(=O)n(C)c(=O)n1C	0	2%	x	x	-1	35*
COc1ccc(Cn2c(CO)cnc2SCC(=O)Nc2cccc(NC(C)=O)c2)cc1	0	-7%	x	x	2	32*
COc1ccc(CCNC(=O)C(=O)NCC(c2ccco2)S(=O)(=O)c2ccccc2)cc1 (stereo unspecified)	0	x	3%	x	x	1
C=CCN1C=C/C(=C\C=C(C#N)C#N)c2ccccc21	10	x	0%	-5%	-5	-5
COc1ccccc1NC(=S)N1CC(C)OC(C)C1 (stereo unspecified)	0	-6%	2%	4%	0	0
COc1cccc(CN2CCCC(C(=O)N3CCCCC3)C2)c1OC (stereo unspecified)	-1	3%	-1%	5%	1	33*
C/C(=N/NC(=O)Nc1ccccc1)c1ccc(C)cc1	0	-12%	1%	-4%	2	33*
CCC(C)NC(=O)CSc1nc2cc3c(cc2c(=O)n1Cc1ccc(C(=O)NCCc2ccc(OC)c(OC)c2)cc1)OCO3 (stereo unspecified)	-1	x	11µM*	x	x	2
CCOc1ccc(CCNC(=O)c2cc3c(=O)n(C)c4ccccc4c3n2C)cc1OCC	0	x	0%	x	x	5
Cc1cc(C(=O)CCl)c(C)n1Cc1ccco1	0	x	13µM*	-21%	0	-8
CC1=C(C(=O)Nc2ccc(C)cc2C)C(c2ccccc2C)n2ncnc2N1 (stereo unspecified)	1	x	-2%	x	x	0
COC(=O)c1nnn(CC(=O)NC(=O)Nc2ccccc2F)c1C(=O)OC	1	-3%	0%	1%	1	31*!
O=C(CN1C(=O)c2cccc3cccc1c23)NCc1ccc2c(c1)OCO2	-1	u	0%	-2%	0	-4
CN(C(=O)COC(=O)c1cccc(F)c1)c1ccccc1	-1	2%	x	x	-3	16
CSCC[C@H](C=O)NC(=O)[C@H](CC(C)C)NC(=O)[C@H](CC(C)C)NC(C)=O	x	x	3%	0%[21.7 µM]	x	x
COC(=O)C1=C(C)N(Cc2ccccc2)C2=C(C(C)=O)C(c3ccccc3)[C@@](O)(C(=O)OC)C(=O)N2C1c1ccccc1 (stereo partly specified)	x	x	1%[10.1 µM]	12%[13.1 µM]	x	x
COCCNC(=O)C1(C(F)(F)F)C/C(=C/CCO)CCCO1 (stereo unspecified)	x	x	x	8%	x	x
Cc1c(C(=O)N2CCCCC2)c(S(=O)(=O)NCc2ccccc2Cl)c(C)n1C	0	-4%	x	x	-2	1
CCCCCCc1cc2cc(-c3nnc(-c4ccccc4OC)o3)c(=O)oc2cc1O	148*	-4%	u	20%	10	-14
SMILES	TRHR ag	MBNL1 CUG block	Epigenetic reg	CBFb-RUNX1 inh	IL-2 act	TRHR enhancer
Brc1ccccc1/C=N/Nc1ccc2ccccc2n1	1	-3%	0%	10%	1	-3
CCOC(=O)c1c(C)oc2nc(C)nc(NCc3ccccc3OCC)c12	-1	x	-1%	x	x	43*
O=S(=O)(c1ccc(C(F)(F)F)cc1)N1CCN(S(=O)(=O)c2ccc3c(c2)OCCO3)CC1	0	x	x	x	x	-1
COc1ccccc1N1CCN(C(=O)C2CCN(S(=O)(=O)Cc3ccccc3)CC2)CC1	-1	x	3%	x	x	-2
CCN(CC)c1ccc2cc(C(=O)NNC(=O)c3ccc(S(=O)(=O)N4CCCCC4)cc3)c(=O)oc2c1	2	4%	u	0%	59*	-5
C=C1C=CS(=O)(=O)N(Cc2ccccc2)C1	x	x	x	3%	x	x
Cc1cccc(OCC(=O)OCc2cc(=O)n3nc(-c4cccs4)sc3n2)c1	0	x	1%	x	x	-9
O=C1[C@H]2[C@@H](C(=O)N1c1cccc3ccccc13)C1(C(=O)c3ccccc3C1=O)N1CCC[C@@H]21	-1	10%	0%	0%	-3	34*
S=C1NCN(Cc2ccco2)CN1	0	x	5%	6%	-4	41*
CC[n+]1c(/C=C/Nc2ccccc2)oc2ccccc21	2	10%	16µM*	-3%	1	-8
COc1ccc(NC(=O)CSc2nc(N)c(C#N)cc2C#N)cc1	2	u	-1%	3%	0	9
COc1ccc(-c2cc3ccc(O)c(CN4CCN(C)CC4)c3oc2=O)cc1OC	3	x	-5%	x	x	6
COc1cc(NC(=O)C2CCCN(S(=O)(=O)c3ccc4c(c3)oc(=O)n4C)C2)c(C(=O)O)cc1OC (stereo unspecified)	0	x	-1%	x	x	-2
Cc1nn2cc(-c3ccc(OC(C)C)cc3)nc2s1	0	x	-2%	x	x	0
Cc1ccc(O)c(C(=O)c2cc(C#N)c(=O)n(Cc3ccccc3)c2)c1	3	10%	0%	-2%	-1	-4
C/C(=N\Nc1ncc(Cl)cc1Cl)c1ccccn1	5	-2%	0.63µM*	u	71*	5
Cc1ccc(NC(=O)CSc2nc(=O)cc(N)n2CCc2ccccc2)cc1	0	-4%	1%	-3%	0	-8
COc1ccc(-c2cc(C(F)(F)F)c(C#N)c(SCC(=O)Nc3ccccc3C#N)n2)cc1	14	5%	7.9µM*	6%	u	-7
COc1cc(OC)c(NC(=O)C2CCCN(c3ncnc4c3nc3n4CCCCC3)C2)cc1Cl (stereo unspecified)	-1	x	-1%	x	x	33*
CC1=C(c2ccc(C)c(C)c2)S(=O)(=O)N=C1N1CCC(C(=O)NCc2ccc(C)o2)CC1	0	x	6%	x	x	31*
COC(=O)CCCC[C@H]1SC[C@H]2NC(=O)N[C@]21O	0	0.32µM*	0%	-26%	x	1
CCOC(=O)c1c(C)c(C(=O)NCCc2ccc(OC)cc2)c(C)n1C	0	x	0%	x	x	-6
COc1ccccc1NC(=O)c1c(C)cc(C)nc1SCC(=O)Nc1cccc(C)c1	3	x	-2%	x	x	-6

Assay outcomes from PubChem.
